Assay outcomes as filed in PubChem.
Pf Dd2 inh = blocks in vitro growth of P. falciparum Dd2; P. falciparum Dd2 growth, SYBR Green, 72 h; Potency, µM (titrated, usually from 28.9 µM), for inactives: top-dose activity, negative = inhibition, most hits filed as inhibitors; 120,000 tested, 4.3% active; AID 1347417; active = well fitted inhibition curve with a large enough effect;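 note: plate controls were DMSO vehicle for no effect and reference drug for full effect; nearly all actives have a fitted effect of over 65% in size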
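Infected erythrocytes (Dd2, 0.3% parasitemia, 2.5% hematocrit final) are added to compound in RPMI-1640/Albumax II medium, grown 72 h at 37C in low oxygen, then lysed with saponin/Triton-X containing SYBR Green and read by fluorescence.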
Numbers without * were called inactive; i = inactive; ! = not active in a repeat; [ ] = remark or other dose. This excerpt belongs to a sample that is enriched for hits. Potency is the fitted concentration of half-maximal effect.

SMILES	Pf Dd2 inh
C[C@@H](NC(=O)NC1CCCCC1)c1onc(-c2cccnc2)c1C(=O)O	-10%[44.1 µM]
COc1cc2c(cc1OC)C(CNC(=O)c1ccccc1)N(C(=O)Nc1ccccc1F)CC2 (stereo not drawn)	i
CN1C(=O)C2(CCN(C(=O)c3ccccc3)C2)c2ccccc21 (stereo not drawn)	-15%[44.1 µM]
COCCNC(=O)CCC[C@@H]1[C@H]2CCCN3CCC[C@@H](CN1C)[C@@H]23	5%
Cc1nc(CC(=O)N2CCC(Cc3nnc(CO)n3C)CC2)cs1	3%
COc1ccc(C[C@H](NC(=O)C2=C[C@@H](NC(=O)CS(=O)(=O)c3ccccc3)[C@@H](O)[C@H](O)C2)C(N)=O)cc1	i
CCOc1ccc(Cn2c(CNS(=O)(=O)c3c(C)cc(C)cc3C)nc3cccnc32)cc1	i
O=C1NCCCN1C1CCN(Cc2ccccc2OC(F)(F)F)CC1	-12%[44.1 µM]
O=C(O)C[C@@H]1CCN(C(=O)COc2ccccc2)C[C@@H]1CCN1CCN(c2ccccc2)CC1	-13%
O=C(Nc1ccc(F)c(F)c1)c1cc(S(=O)(=O)NC2CCCC2)ccc1F	22%
COc1ccc(CN2CCOc3nc(-c4ccc(O)c(F)c4)ncc3C2=O)cc1	i
CCOCCCNC(=O)N1CCC2(CC1)CC(N1CCOCC1)CCO2 (stereo not drawn)	60%
CCOc1ccc(CN(CCc2ccc3c(c2)OCO3)Cc2cccc(OC)c2)cc1	-1%
CCOCCn1c(=O)[nH]c2cc(C(=O)NCCn3cnnc3)ccc21	-3%
CC(=O)N1CCC(Cc2ccc(C(N)=O)cc2)CC1	12%
COCCCNC(=O)c1cc2c(=O)[nH]c(C)cn2n1	21%
Cc1ccc2c(c1)N1C(=O)OC[C@@H]1CCN(C(=O)CCC(=O)O)C2	19%[44.1 µM]
CC1CCC(Nc2ncnc3onc(-c4ccc(Cl)cc4)c23)CC1 (stereo not drawn)	4.5µM*
CN(CC(=O)O)c1ncc(CN2CCn3nc(C(O)CO)cc3C2)cn1 (stereo not drawn)	-8%
CCOc1cccc(CC(=O)N2CCc3c([nH]c4ccccc34)C2c2ccc(SC)cc2)c1OCC (stereo not drawn)	7.9µM*
Cc1nn2c(c1-c1ccccc1Oc1ccccc1)N(C(=O)Cc1ccc(O)cc1)CCC2	8.9µM*
O=C(CC1CCCCC1)NC1CCN(C(=O)N2CC3CC(C2)[C@H]2CCCC(=O)N2C3)CC1 (stereo partly drawn)	-20%
CCc1ccc(Cn2nnc3c(=O)[nH]c(C4CCCN(C(=O)c5cccc(Cl)c5)C4)nc32)cc1 (stereo not drawn)	1%
CCCC(NC(C)=O)c1nc(CC(N)=O)nn1-c1ccc(F)cc1F (stereo not drawn)	0%
CCc1ccccc1S(=O)(=O)N1CCN(C2(CC)CCN(C(=O)NC)C2)CC1 (stereo not drawn)	-27%
SMILES	Pf Dd2 inh
CCN1c2cc(C(=O)Nc3ccc(OC)c(Cl)c3)ccc2C(=O)N2CCCCC21 (stereo not drawn)	i
CC(C)CCN1CCC(N2CCN(S(=O)(=O)c3ccc4c(c3)CCC4)CC2)C1=O (stereo not drawn)	7.1µM*
Cc1cc(C[C@@H]2COC[C@@H]2NC(=O)c2cnn3ccccc23)on1	-14%
COc1ccc(C(=O)CC2(O)C(=O)N(Cc3ccccc3Cl)c3ccccc32)cc1 (stereo not drawn)	9%
Cc1ccc(OCC(=O)NCCC2CCN(C(=O)Nc3ccc(F)cc3)CC2)cc1	13µM*
Cc1ccccc1C(=O)N1C(C(=O)NC2CC2)COC12CCN(C(=O)c1cccc(Cl)c1)CC2 (stereo not drawn)	i
COc1ccc(CNC(=O)c2cc3c(-c4ccc(Cl)cc4)nn(C)c3s2)cc1	-16%
COc1nc2c(cc1CNC(=O)CO)C(=O)N(CCc1ccccn1)C2	i
CCNc1ncc(CN2CCC(N)(C(=O)O)C2)cn1 (stereo not drawn)	4%
CC(C)c1ccc(NC(=O)CSC2=Nc3ccccc3C3=NC(CC(=O)NCc4cccs4)C(=O)N23)cc1 (stereo not drawn)	12%
CC(C)c1nc2c(c(-c3ccc(O)cc3)n1)CN(C(=O)Nc1ccc(Cl)cc1)CC2	11µM*
CCc1cccc(NC(=O)c2c(C)oc3nc(C)nc(N4CCCC4)c23)c1	-9%
O=C([C@@H]1C[C@H](Oc2cccnc2)CN1C(=O)c1ccc2ccccc2n1)N1CCCC1	18%
CCN1CC(CN(C)Cc2nc(Cc3cccc(F)c3)no2)CC1=O (stereo not drawn)	3%
CC(C)c1ccc(C(=O)N2CCC(Cc3nc(-c4ccc(F)cc4)no3)CC2)cc1	-18%
CCOC(=O)C1(Cc2ccccc2)CCNCC1	5.6µM*
Cc1noc(C)c1Cc1ccc(C(=O)N(C)C2CCc3nnc(C)n3CC2)o1 (stereo not drawn)	-16%
Cc1ccc(-n2c(C3CCN(C(=O)CCC4CCCC4)CC3)n[nH]c2=O)cc1	-22%
Cc1ccc(N2C(=O)CSC23C(=O)N(CC(=O)Nc2ccccc2F)c2ccccc23)cc1C (stereo not drawn)	11µM*
COCCc1nn2c(=O)cc(COC(=O)c3ccc(C(C)(C)C)cc3)nc2s1	14µM*
CCOc1ccc(C(=O)N[C@@H]2CN(c3ncccn3)C[C@H]2CO)cc1	-6%
O=C(c1ccc2c(c1)N(Cc1ccccc1F)C(=O)c1ccccc1S2(=O)=O)N1CCCCCC1	i
CN1CCC(Nc2ccc3c(n2)CN(Cc2ccc(C(F)(F)F)cc2)C(=O)CO3)CC1	-9%[44.1 µM]
Cn1cnnc1CC1CCN(C(=O)c2cn3cc(Cl)ccc3n2)CC1	-6%
COc1cccc([S+](=O)([O-])N2CCC3(CC2)C(=O)Nc2ccccc23)c1	-20%[44.1 µM]
SMILES	Pf Dd2 inh
COc1ccccc1-c1ccc(CN)cc1	-27%[44.1 µM]
O=C(NC(=O)c1ccccc1)Nc1ccc(-n2nc(C(F)(F)F)cc2C(F)(F)F)cc1	-5%
COc1ccccc1-c1nc(C(=O)NC2CC2)n2ccncc12	-19%[44.1 µM]
Cc1ccc(C(=O)N2CCC(c3nc(-c4ccccc4)no3)C2)s1 (stereo not drawn)	i[5.79 µM]
Cc1ccc(-n2c(SCC(=O)Nc3ccc4c(c3)OCO4)nc3c([nH]c4ccccc43)c2=O)cc1	10µM*
COCCC1(NC(=O)c2ccccc2)CCN(Cc2cn[nH]c2-c2cccs2)CC1	8.9µM*
CC(C)C1c2nccn2CCCN1C(=O)Cn1c(=O)oc2ccccc21 (stereo not drawn)	-19%
CN(C)c1ccc(NC(=O)Cn2cc(S(=O)(=O)Cc3cccc(Cl)c3)c3ccccc32)cc1	i
Cc1ccc(C(=O)Nc2cccc(O)c2)cc1S(=O)(=O)N1CCCCCC1	-24%
O=C1NCCOCCN(C(=O)COc2ccccc2)[C@H]2CCC[C@@H]12	48%
Cn1cc(S(=O)(=O)N2CCCCC2)cc1C(=O)NCc1ccc(Cl)cc1	11µM*
Cc1noc(-c2cn(C3CCN(C(=O)c4ccc5c(c4)OCO5)CC3)nn2)n1	-20%
